The values that follow come from PubChem BioAssay (EPA / NIEHS).

Where “and” joins values, the source holds several entries; their conditions need not be identical. Equal values may be shown once. Inconclusive results are not listed. Some structures have more than one record in an assay (separate samples or runs), and their calls can disagree. Calls of active or inactive are those of the source. The calls were made as follows: active = hit-call score of the fitted dose curve at least 0.9, where 1 is the maximum; inconclusive = response in the unintended direction; inactive = score below 0.9.

The target of experiment [1] is human Raf-1 Proto-Oncogene, serine/threonine Kinase (RAF1), RAF1 (gene 5894) (UniProt P04049). The experiment in a line: NVS_ENZ_hRAF1: NovaScreen (NVS) Enzymatic Assay for human Raf-1 Proto-Oncogene, serine/threonine Kinase (RAF1) (AID 2283216). The protocol: (§1) NVS_ENZ_hRAF1 is a biochemical, single-readout assay that uses extracted gene-proteins in a cell-free assay. Measurements were taken 1 hour after chemical dosing in a 384-well plate.NVS_ENZ_hRAF1 is one of one assay component(s) measured or calculated from the NVS_ENZ_hRAF1 assay. It is designed to make measurements of enzyme activity, a form of enzyme reporter, as detected with fluorescence intensity signals by Fluorescence and electrophoretic mobility shift technology.Data from the assay component NVS_ENZ_hRAF1 was analyzed into 1 assay endpoint. This assay endpoint, NVS_ENZ_hRAF1, was analyzed in the positive analysis fitting direction relative to DMSO as the negative control and baseline of activity. Using a type of enzyme reporter, loss-of-signal activity can be used to understand changes in the enzymatic activity as they relate to the gene RAF1. Furthermore, this assay endpoint can be referred to as a primary readout, because this assay has produced multiple assay endpoints where this one serves a enzymatic activity function. To generalize the intended target to other relatable targets, this assay endpoint is annotated to the kinase intended target family, where the subfamily is serine/threonine kinase.
Binding assays used specific radioligands (tritiated, iodinated) with non-radioactive competitive displacement ligands in agonist or antagonist protocols (as indicated) and various reference compounds and inhibitors to titrate specific binding to receptors and transporters. Most enzyme assays (CYPs, kinases, phosphatases, proteases, HDACs) used recombinant protein and specific substrates (fluorescence mostly, some colorimetric and radioactive) and inhibitors, followed by a biochemical separation of substrate and product. All assays for the biochemical HTS were initially run in duplicate at a single concentration (10 uM for CYP450 assays and 25 uM for all others). Assay-chemical combinations meeting a pre-defined threshold (e.g., 30% inhibition and other criteria defined below) were then run in singleton concentration-response format with maximum concentration of 20 uM for CYPs and 50 uM for all others. Each assay was run with positive and negative controls, and concurrent controls on every plate. The follow-up (secondary) screen tested active chemical-pairs in concentration series, as well as a few additional assays not tested in the primary screen, some selected negative inactives, and several cases re-run in the concentration series for confirmatory purposes.

Experiment [2] concerns the target human Sirtuin 3 (SIRT3), SIRT3 (gene 23410) (UniProt Q9NTG7). The experiment in a line: NVS_ENZ_hSIRT3: NovaScreen (NVS) Enzymatic Assay for human Sirtuin 3 (SIRT3) (AID 2283222). The method, boiled down:
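Cell-free enzyme assay with recombinant protein and fluorescent substrate, product separated by electrophoretic mobility shift; read 1 hour after dosing. Screened in duplicate at 25 uM, then singleton concentration-response up to 50 uM; loss of signal versus DMSO.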

In experiment [3] the target is human Protein Tyrosine Phosphatase Receptor Type M (PTPRM), PTPRM (gene 5797) (UniProt P28827). The experiment in a line: NVS_ENZ_hPTPRM: NovaScreen (NVS) Enzymatic Assay for human Protein Tyrosine Phosphatase Receptor Type M (PTPRM) (AID 2283215). The method, boiled down: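 Cell-free recombinant PTPRM with fluorogenic substrate; product separated from substrate by electrophoretic mobility shift and read by fluorescence, 1.33 h after dosing. Primary screen single concentration (25 uM) in duplicate; actives retested in concentration series; loss of signal versus DMSO.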

Experiment [4] concerns the target human Tropomyosin Receptor Kinase A (TRKA), NTRK1 (gene 4914) (UniProt P04629). The experiment in a line: NVS_ENZ_hTrkA: NovaScreen (NVS) Enzymatic Assay for human Tropomyosin Receptor Kinase A (TRKA) (AID 2283224). The method, boiled down: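 Recombinant human TrkA activity read after 1 h by fluorescence with electrophoretic mobility shift separating substrate and product. Primary screen in duplicate at 25 uM; actives were rerun in concentration-response up to 50 uM. Loss of signal versus DMSO.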

Experiment [5] has as its target human Tyrosine Protein Kinase Receptor Tie-2 (Tie2), TEK (gene 7010) (UniProt Q02763). The experiment in a line: NVS_ENZ_hTie2: NovaScreen (NVS) Enzymatic Assay for human Tyrosine Protein Kinase Receptor Tie-2 (Tie2) (AID 2283225). The method, boiled down:
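Recombinant human Tie2 kinase activity was read cell-free by fluorescence with electrophoretic mobility shift, 1 hour after dosing. The screen used 25 uM in duplicate, then concentration-response up to 50 uM. Signal loss was scored against DMSO.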

Experiment [6] deals with human Vascular Endothelial Growth Factor Receptor 1 (VEGFR1), FLT1 (gene 2321) (UniProt P17948). The experiment in a line: NVS_ENZ_hVEGFR1: NovaScreen (NVS) Enzymatic Assay for human Vascular Endothelial Growth Factor Receptor 1 (VEGFR1) (AID 2283226). The protocol:
as §1, with “NVS_ENZ_hVEGFR1” for “NVS_ENZ_hRAF1”, “plate.NVS_ENZ_hVEGFR1” for “plate.NVS_ENZ_hRAF1”, “NVS_ENZ_hVEGFR1,” for “NVS_ENZ_hRAF1,”, “FLT1.” for “RAF1.”, “receptor tyrosine” for “serine/threonine”
Binding assays used specific radioligands (tritiated, iodinated) with non-radioactive competitive displacement ligands in agonist or antagonist protocols (as indicated) and various reference compounds and inhibitors to titrate specific binding to receptors and transporters. Most enzyme assays (CYPs, kinases, phosphatases, proteases, HDACs) used recombinant protein and specific substrates (fluorescence mostly, some colorimetric and radioactive) and inhibitors, followed by a biochemical separation of substrate and product. All assays for the biochemical HTS were initially run in duplicate at a single concentration (10 uM for CYP450 assays and 25 uM for all others). […] Each assay was run with positive and negative controls, and concurrent controls on every plate. […]

Experiment [7] has as its target human SRC Proto-Oncogene, Non-receptor Tyrosine Kinase (SRC), SRC (gene 6714) (UniProt P12931). The experiment in a line: NVS_ENZ_hSRC: NovaScreen (NVS) Enzymatic Assay for human SRC Proto-Oncogene, Non-receptor Tyrosine Kinase (SRC) (AID 2283223). The method, boiled down:
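Cell-free kinase activity assay with fluorescent substrate, product separated by electrophoretic mobility shift, read 1 h after dosing. Duplicate single point at 25 uM, then concentration-response up to 50 uM; loss of signal versus DMSO.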

Experiment [8] has as its target human Sirtuin 2 (SIRT2), SIRT2 (gene 22933) (UniProt Q8IXJ6). The experiment in a line: NVS_ENZ_hSIRT2: NovaScreen (NVS) Enzymatic Assay for human Sirtuin 2 (SIRT2) (AID 2283217). The method, boiled down: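 Cell-free recombinant human SIRT2, fluorescent substrate with product separated by electrophoretic mobility shift, 1 hr. Screened in duplicate at 25 uM; hits rerun singly in concentration-response up to 50 uM, relative to DMSO.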

Experiment [9] deals with human Sirtuin 1 (SIRT1), SIRT1 (gene 23411) (UniProt Q96EB6). The experiment in a line: NVS_ENZ_hSIRT1: NovaScreen (NVS) Enzymatic Assay for human Sirtuin 1 (SIRT1) (AID 2283219). The method, boiled down:
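Cell-free recombinant SIRT1 with a fluorescent substrate; substrate and product separated by electrophoretic mobility shift and read by fluorescence intensity, 1 h after dosing. Primary screen at 25 uM in duplicate; hits re-run in concentration-response up to 50 uM, relative to DMSO.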

human SRC Proto-Oncogene, Non-receptor Tyrosine Kinase (SRC), SRC (gene 6714), sequence (P12931 whole entry, looked up): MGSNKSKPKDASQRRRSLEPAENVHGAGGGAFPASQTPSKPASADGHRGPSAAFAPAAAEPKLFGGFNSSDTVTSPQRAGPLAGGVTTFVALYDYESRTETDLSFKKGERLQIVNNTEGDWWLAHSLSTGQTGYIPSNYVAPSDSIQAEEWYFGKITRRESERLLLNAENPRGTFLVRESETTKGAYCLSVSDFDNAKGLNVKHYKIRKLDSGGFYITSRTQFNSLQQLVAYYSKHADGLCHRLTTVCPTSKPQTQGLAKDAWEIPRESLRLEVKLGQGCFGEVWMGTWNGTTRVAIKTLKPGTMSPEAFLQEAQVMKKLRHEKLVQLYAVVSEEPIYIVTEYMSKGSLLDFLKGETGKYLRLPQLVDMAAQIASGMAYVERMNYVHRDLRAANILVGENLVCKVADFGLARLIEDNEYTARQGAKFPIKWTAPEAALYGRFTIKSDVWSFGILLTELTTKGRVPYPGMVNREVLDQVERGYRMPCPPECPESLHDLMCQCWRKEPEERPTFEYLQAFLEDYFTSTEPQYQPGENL
human Raf-1 Proto-Oncogene, serine/threonine Kinase (RAF1), RAF1 (gene 5894), sequence (P04049 whole entry, looked up): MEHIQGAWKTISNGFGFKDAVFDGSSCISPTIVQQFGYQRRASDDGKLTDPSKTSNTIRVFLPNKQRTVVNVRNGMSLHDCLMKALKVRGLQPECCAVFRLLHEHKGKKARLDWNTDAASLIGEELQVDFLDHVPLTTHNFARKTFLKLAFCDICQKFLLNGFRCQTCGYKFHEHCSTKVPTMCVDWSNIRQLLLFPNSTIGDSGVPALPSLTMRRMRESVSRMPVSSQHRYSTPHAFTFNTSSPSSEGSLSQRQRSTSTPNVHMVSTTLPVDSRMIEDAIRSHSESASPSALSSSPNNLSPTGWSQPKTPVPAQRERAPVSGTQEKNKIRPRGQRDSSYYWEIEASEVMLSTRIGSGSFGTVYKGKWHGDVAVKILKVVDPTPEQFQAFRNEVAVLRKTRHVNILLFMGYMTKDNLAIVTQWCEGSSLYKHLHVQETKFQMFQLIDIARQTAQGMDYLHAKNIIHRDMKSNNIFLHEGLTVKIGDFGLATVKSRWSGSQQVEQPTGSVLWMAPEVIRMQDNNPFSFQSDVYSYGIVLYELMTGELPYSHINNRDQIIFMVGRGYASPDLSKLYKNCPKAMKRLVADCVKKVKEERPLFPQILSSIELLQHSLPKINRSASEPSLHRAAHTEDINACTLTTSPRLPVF
human Protein Tyrosine Phosphatase Receptor Type M (PTPRM), PTPRM (gene 5797), sequence (P28827 whole entry, looked up): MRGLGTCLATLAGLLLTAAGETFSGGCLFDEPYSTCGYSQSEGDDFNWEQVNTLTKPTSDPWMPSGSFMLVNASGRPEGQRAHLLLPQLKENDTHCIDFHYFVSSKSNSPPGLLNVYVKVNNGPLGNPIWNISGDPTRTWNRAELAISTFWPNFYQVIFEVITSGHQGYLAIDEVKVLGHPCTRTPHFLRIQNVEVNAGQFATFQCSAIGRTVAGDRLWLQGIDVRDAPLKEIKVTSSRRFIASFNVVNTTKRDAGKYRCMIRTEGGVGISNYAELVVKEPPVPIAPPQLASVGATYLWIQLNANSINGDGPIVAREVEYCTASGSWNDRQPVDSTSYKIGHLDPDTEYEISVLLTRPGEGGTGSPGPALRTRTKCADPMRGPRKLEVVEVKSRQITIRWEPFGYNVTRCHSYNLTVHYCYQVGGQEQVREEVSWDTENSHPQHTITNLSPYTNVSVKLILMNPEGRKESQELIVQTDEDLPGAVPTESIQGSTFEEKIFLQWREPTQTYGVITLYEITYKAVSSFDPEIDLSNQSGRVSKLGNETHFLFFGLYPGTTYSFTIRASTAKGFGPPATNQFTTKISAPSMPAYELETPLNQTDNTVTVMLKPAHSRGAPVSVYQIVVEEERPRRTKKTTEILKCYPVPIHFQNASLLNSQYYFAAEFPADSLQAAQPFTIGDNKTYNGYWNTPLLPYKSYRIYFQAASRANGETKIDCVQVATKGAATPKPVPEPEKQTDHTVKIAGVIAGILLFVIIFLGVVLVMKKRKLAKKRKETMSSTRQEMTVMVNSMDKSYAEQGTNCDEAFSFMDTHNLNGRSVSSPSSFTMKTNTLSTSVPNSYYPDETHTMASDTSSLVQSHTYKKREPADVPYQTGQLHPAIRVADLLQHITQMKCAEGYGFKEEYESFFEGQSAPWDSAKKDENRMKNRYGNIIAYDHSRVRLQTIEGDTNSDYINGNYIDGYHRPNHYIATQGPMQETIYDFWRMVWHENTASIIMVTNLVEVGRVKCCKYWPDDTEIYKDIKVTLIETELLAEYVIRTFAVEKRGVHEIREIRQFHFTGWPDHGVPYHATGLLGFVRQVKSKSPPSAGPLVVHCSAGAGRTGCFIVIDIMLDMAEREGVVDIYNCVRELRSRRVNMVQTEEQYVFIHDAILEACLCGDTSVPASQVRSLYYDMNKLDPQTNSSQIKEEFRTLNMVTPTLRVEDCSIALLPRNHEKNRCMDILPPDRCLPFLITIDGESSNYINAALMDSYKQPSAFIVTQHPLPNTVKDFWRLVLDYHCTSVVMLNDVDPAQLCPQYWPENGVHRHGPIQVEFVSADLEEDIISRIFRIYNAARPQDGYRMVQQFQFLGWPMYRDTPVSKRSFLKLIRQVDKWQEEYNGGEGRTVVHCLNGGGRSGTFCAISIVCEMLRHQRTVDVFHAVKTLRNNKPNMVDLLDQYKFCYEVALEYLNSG
human Tyrosine Protein Kinase Receptor Tie-2 (Tie2), TEK (gene 7010), sequence (Q02763 whole entry, looked up): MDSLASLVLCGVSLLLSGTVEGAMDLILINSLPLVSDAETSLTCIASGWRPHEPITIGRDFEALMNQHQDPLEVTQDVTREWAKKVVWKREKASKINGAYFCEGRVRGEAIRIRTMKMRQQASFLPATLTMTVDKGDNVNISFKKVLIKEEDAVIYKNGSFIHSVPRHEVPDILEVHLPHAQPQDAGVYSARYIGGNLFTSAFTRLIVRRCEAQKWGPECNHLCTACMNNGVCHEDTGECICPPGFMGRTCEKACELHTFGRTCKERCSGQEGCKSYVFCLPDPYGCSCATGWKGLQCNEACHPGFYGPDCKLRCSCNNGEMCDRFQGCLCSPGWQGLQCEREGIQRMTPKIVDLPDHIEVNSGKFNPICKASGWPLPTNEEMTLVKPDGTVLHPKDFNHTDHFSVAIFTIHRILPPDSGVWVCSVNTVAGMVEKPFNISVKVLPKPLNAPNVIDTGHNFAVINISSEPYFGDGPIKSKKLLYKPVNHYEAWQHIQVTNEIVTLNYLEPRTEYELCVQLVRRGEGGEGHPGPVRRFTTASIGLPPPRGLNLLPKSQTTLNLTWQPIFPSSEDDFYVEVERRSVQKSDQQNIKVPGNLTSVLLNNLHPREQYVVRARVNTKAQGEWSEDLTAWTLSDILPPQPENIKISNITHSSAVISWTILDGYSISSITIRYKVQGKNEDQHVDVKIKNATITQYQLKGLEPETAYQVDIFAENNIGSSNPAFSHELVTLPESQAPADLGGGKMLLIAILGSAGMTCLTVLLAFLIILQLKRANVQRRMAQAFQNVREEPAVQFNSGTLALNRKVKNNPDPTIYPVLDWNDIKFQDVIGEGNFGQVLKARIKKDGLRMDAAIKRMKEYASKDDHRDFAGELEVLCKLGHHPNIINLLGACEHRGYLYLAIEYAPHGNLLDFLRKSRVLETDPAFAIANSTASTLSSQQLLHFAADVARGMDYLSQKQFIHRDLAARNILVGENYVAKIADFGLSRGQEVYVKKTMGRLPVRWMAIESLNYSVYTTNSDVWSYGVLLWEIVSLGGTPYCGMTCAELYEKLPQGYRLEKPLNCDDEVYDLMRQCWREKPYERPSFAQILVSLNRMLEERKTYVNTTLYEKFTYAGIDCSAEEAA
human Sirtuin 3 (SIRT3), SIRT3 (gene 23410), sequence (Q9NTG7 whole entry, looked up): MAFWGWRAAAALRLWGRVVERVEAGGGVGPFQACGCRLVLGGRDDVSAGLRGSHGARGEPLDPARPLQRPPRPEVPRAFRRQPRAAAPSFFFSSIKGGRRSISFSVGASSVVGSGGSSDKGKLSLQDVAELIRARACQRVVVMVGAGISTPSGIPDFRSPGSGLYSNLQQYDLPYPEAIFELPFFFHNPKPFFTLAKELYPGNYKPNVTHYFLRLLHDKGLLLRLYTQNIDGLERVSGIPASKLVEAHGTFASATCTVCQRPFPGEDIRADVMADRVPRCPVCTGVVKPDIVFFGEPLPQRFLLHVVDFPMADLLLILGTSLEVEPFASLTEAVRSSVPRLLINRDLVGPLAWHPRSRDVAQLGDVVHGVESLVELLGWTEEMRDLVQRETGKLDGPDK
human Sirtuin 2 (SIRT2), SIRT2 (gene 22933), sequence (Q8IXJ6 whole entry, looked up): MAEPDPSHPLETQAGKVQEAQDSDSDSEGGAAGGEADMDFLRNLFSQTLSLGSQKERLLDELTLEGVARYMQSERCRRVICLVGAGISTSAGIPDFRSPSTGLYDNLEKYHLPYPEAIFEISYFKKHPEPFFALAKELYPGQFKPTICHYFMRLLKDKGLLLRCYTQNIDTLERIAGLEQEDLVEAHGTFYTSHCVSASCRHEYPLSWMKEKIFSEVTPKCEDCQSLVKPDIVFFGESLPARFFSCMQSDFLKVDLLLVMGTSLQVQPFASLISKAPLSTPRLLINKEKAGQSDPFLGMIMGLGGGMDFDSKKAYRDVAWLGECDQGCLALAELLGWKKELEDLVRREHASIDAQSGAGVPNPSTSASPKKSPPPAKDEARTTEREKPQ

Consider `CCCOc1nn(C(=O)NS(=O)(=O)c2ccccc2C(=O)OC)c(=O)n1C`, for which the result in experiment [1] was inactive.
In the case of `C[Si](Cn1cncn1)(c1ccc(F)cc1)c1ccc(F)cc1`, the result in experiment [2] was inactive.
With `CN(C)NC(=O)CCC(=O)O`, in experiment [1], the result was inactive.
For `Nc1c(Cl)cc([N+](=O)[O-])cc1Cl`, the call in [3] was inactive.
Consider `CN(C)[C@@H]1C(=O)C(C(N)=O)=C(O)[C@@]2(O)C(=O)C3=C(O)c4c(O)cccc4[C@@](C)(O)[C@H]3[C@H](O)[C@@H]12`, for which the AC50 was 11.1 µM (active) in experiment [1]; 17.8 µM (active) in experiment [4]; 7.51 µM (active) and 13.4 µM (active) and 8.19 µM (active) in [5]; 3.49 µM (active) in experiment [6]. For the same molecule, the molecule was classed as inactive in experiment [6].
Turning to `CCNc1nc(Cl)nc(NC(C)(C)C#N)n1`, in [7], the molecule was called inactive.
Turning to `CC[C@H](C)[C@H]1O[C@]2(C=C[C@@H]1C)C[C@@H]1C[C@@H](C/C=C(\C)[C@@H](O[C@H]3C[C@H](OC)[C@@H](O[C@H]4C[C@H](OC)[C@@H](NC)[C@H](C)O4)[C@H](C)O3)[C@@H](C)/C=C/C=C3\CO[C@@H]4[C@H](O)C(C)=C[C@@H](C(=O)O1)[C@]34O)O2`, the AC50 in [3] is 9.67 µM (active); in experiment [8], 25 µM (active); in experiment [2] it was 1.25 µM (active); in experiment [7], 34 µM (active). In addition, the outcome in [9] and in [5] was inactive.
Consider `O=C(O)c1cc(Oc2ccc(C(F)(F)F)cc2Cl)ccc1[N+](=O)[O-]`, for which the molecule was classed as inactive in [8].
Consider `CC(C1CC1)C(O)(Cn1cncn1)c1ccc(Cl)cc1` (stereo unspecified), for which the call in [7] was inactive.
Turning to `CC1(C(=O)Nc2ccc(O)c(Cl)c2Cl)CCCCC1`, the molecule was called inactive in experiment [3].
Consider `S=C1NCCN1`, for which the call in experiment [5] was inactive.
On to `C=C(C)[C@H]1Cc2c(ccc3c2O[C@@H]2COc4cc(OC)c(OC)cc4[C@@H]2C3=O)O1`, for which, in experiment [5], the result was inactive.

Usually AC50 stands for the midpoint of the concentration-response curve, whichever way the signal moves.
